Compounds without any hit were thinned out: in the full panel of roughly 83,000, 20% have a hit.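 Plates (96-well) were seeded with cells, treated with compound at one concentration, and incubated for 48 hours before percent growth was determined.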 A number with no mark means an inactive call. The source made the active and inactive calls. How the source made its calls: active means growth percent below 10; inactive means the rest.

The source of these data is PubChem BioAssay (NCI).

Some test systems named below: HCT-15 colon; HT29 colon; SNB-75 CNS; SNB-19 CNS; U251 CNS; PC-3 prostate; SK-MEL-5 melanoma; UACC-62 melanoma; LOX IMVI melanoma; SK-MEL-28 melanoma; SK-MEL-2 melanoma; EKVX NSCLC; SN12C renal; UO-31 renal; TK-10 renal; ACHN renal; A498 renal; CCRF-CEM leukemia; MOLT-4 leukemia; CAKI-1 renal.
What all share (assay): NCI-60 one-dose screen, 48 h (100 = growth as untreated, 0 = no growth, -100 = all killed)
What all share (settings): 10 µM unless noted

For `C=CCn1c(SCC(=O)Nc2ccc(C(=O)/C=C/c3cc(OC)c(OC)c(OC)c3)cc2)nnc1-c1cc(OC)c(OC)c(OC)c1`, the growth is 0.237% (active) in the experiment with HCT-15 colon; -34.8% (active) in the experiment on HT29 colon; 37.2% with SNB-75 CNS; 40.6% with SNB-19 CNS; 2.63% (active) in the experiment with U251 CNS; 49.9% in the experiment with PC-3 prostate. The growth was 31.7% in the experiment on SK-MEL-5 melanoma; 33.7% in the experiment on UACC-62 melanoma; 5.43% (active) in the experiment on LOX IMVI melanoma; 66.9% in the experiment with SK-MEL-28 melanoma; 80.9% in the experiment on SK-MEL-2 melanoma; 51.8% in the experiment on EKVX NSCLC. The growth with SN12C renal was 33.8%; in the experiment with UO-31 renal, 42%; in the experiment with TK-10 renal it was 87.3%; with ACHN renal, 37.8%; in the experiment with A498 renal, 55.8%; in the experiment on CCRF-CEM leukemia, 1.85% (active). Also, the growth with MOLT-4 leukemia was 12.3%.

On to `COc1ccc(Cn2nc(-c3cc(OC)c(OC)c(OC)c3)c3c2CCc2cnoc2-3)cc1OC`, for which the growth with HCT-15 colon is 53.1%; in the experiment on HT29 colon, 22%; with SNB-75 CNS it was 37.8%; with SNB-19 CNS, 65.4%; in the experiment on U251 CNS, 62.1%; in the experiment with PC-3 prostate, 65%. Besides, the growth is 38.7% in the experiment with SK-MEL-5 melanoma; 51.1% in the experiment on UACC-62 melanoma; 47% in the experiment with LOX IMVI melanoma; 64.9% in the experiment on SK-MEL-28 melanoma; 38% in the experiment with SK-MEL-2 melanoma; 77.7% in the experiment with EKVX NSCLC. Besides, the growth was 60.6% in the experiment on SN12C renal; 32.7% in the experiment on UO-31 renal; 72.5% in the experiment with TK-10 renal; 50.3% in the experiment on CAKI-1 renal; 42.1% with A498 renal; 55.6% with CCRF-CEM leukemia. Moreover, the growth in the experiment with MOLT-4 leukemia was 36.2%.

For `CN(C)C(=O)OCc1nc2c(N3CCOCC3)nc(-c3ccccc3)nc2n1C`, the growth is -38.6% (active) in the experiment on HCT-15 colon; -53.7% (active) with HT29 colon; -87.2% (active) with SNB-75 CNS; 13.9% in the experiment on SNB-19 CNS; -57.2% (active) in the experiment with U251 CNS; -65.2% (active) in the experiment on PC-3 prostate. In addition, the growth is -95.7% (active) in the experiment on SK-MEL-5 melanoma; -92% (active) with UACC-62 melanoma; -84.7% (active) with LOX IMVI melanoma; -95.4% (active) in the experiment on SK-MEL-28 melanoma; -73.5% (active) in the experiment with SK-MEL-2 melanoma; -56.8% (active) in the experiment on EKVX NSCLC. Also, the growth was -90.7% (active) in the experiment with SN12C renal; -100% (active) in the experiment with UO-31 renal; -77.7% (active) with TK-10 renal; -91.7% (active) in the experiment with CAKI-1 renal; -32.3% (active) in the experiment with A498 renal; -12% (active) in the experiment with CCRF-CEM leukemia. For the same molecule, the growth in the experiment on MOLT-4 leukemia is -3.34% (active).

For the molecule `CC(C)NC(=O)N1C(=O)CCC1NNC(=O)c1ccc([N+](=O)[O-])cc1` (stereo not given), the growth in the experiment with HCT-15 colon is 107%; in the experiment with HT29 colon, 106%; with SNB-75 CNS, 102%; with SNB-19 CNS, 107%; in the experiment on U251 CNS it was 109%; in the experiment with PC-3 prostate, 107%. Further, the growth in the experiment on SK-MEL-5 melanoma is 105%; in the experiment with UACC-62 melanoma it was 98.1%; in the experiment with LOX IMVI melanoma it was 93.9%; in the experiment on SK-MEL-28 melanoma, 98.4%; with SK-MEL-2 melanoma, 93.1%; with EKVX NSCLC, 110%. In addition, the growth with UO-31 renal is 92%; in the experiment with TK-10 renal, 101%; in the experiment on ACHN renal, 106%; in the experiment with CAKI-1 renal, 100%; in the experiment with CCRF-CEM leukemia, 104%; in the experiment on MOLT-4 leukemia it was 98.7%.

Consider `CC(=O)c1c[nH]c2ccc(-c3ccnc(Nc4ccc(NC(=O)c5cccc(F)c5)c(CN5CCOCC5)c4)n3)cc12`, for which the growth with HCT-15 colon was 0.545% (active); in the experiment on HT29 colon it was 7.18% (active); with SNB-75 CNS, -56.1% (active); in the experiment with SNB-19 CNS it was 0.141% (active); with U251 CNS, 8.5% (active); in the experiment on PC-3 prostate, -0.531% (active). The growth with SK-MEL-5 melanoma was -74% (active); in the experiment with UACC-62 melanoma, -41.2% (active); in the experiment with LOX IMVI melanoma, -3.87% (active); in the experiment with SK-MEL-28 melanoma it was 1.85% (active); with SK-MEL-2 melanoma, -15.6% (active); in the experiment on EKVX NSCLC, -24.1% (active). In addition, the growth in the experiment with SN12C renal was -4.7% (active); with UO-31 renal it was 2.38% (active); in the experiment with ACHN renal it was -12.1% (active); in the experiment with CAKI-1 renal, -1.58% (active); with A498 renal, -62.8% (active); in the experiment with CCRF-CEM leukemia, 2.24% (active). The growth in the experiment on MOLT-4 leukemia was 1.65% (active).

On to `O=C(CN1CCOCC1)Nc1ccc2ncnc(Nc3ccc(OCc4cccc(F)c4)c(Cl)c3)c2c1`, for which the growth with HCT-15 colon was 60%; with HT29 colon, 61%; with SNB-75 CNS, 69.1%; in the experiment with SNB-19 CNS, 72.2%; in the experiment with U251 CNS, 77.1%; in the experiment on PC-3 prostate, 51.9%. Besides, the growth with SK-MEL-5 melanoma was 61.5%; in the experiment on UACC-62 melanoma, 84.8%; in the experiment with LOX IMVI melanoma, 72.9%; with SK-MEL-28 melanoma it was 77%; with SK-MEL-2 melanoma, 88.1%; in the experiment with EKVX NSCLC it was 25.1%. In addition, the growth in the experiment on UO-31 renal was 30.7%; in the experiment on TK-10 renal, 37.8%; in the experiment on ACHN renal, 24.5%; in the experiment on CAKI-1 renal, 45.8%; with A498 renal it was 28%; in the experiment with CCRF-CEM leukemia it was 66.7%. The growth in the experiment with MOLT-4 leukemia is 47.9%.

For the molecule `CN(C)C(=O)c1cc2cnc(Nc3ccc(-c4csc5c(=O)cc(N6CCOCC6)oc45)cc3)nc2n1C1CCCC1`, the growth in the experiment on HCT-15 colon is -11.4% (active); in the experiment on HT29 colon, -48.6% (active); in the experiment with SNB-75 CNS, -65% (active); in the experiment on SNB-19 CNS it was 1.45% (active); with U251 CNS it was -7.84% (active); in the experiment with PC-3 prostate it was -42% (active). In addition, the growth in the experiment with SK-MEL-5 melanoma was -98% (active); in the experiment on UACC-62 melanoma it was -69.6% (active); in the experiment with LOX IMVI melanoma, -39.3% (active); in the experiment with SK-MEL-28 melanoma, -55.9% (active); with SK-MEL-2 melanoma, -58.6% (active); with EKVX NSCLC, -19.5% (active). Besides, the growth in the experiment with SN12C renal is 4.35% (active); in the experiment with UO-31 renal it was -5.39% (active); with ACHN renal, 1.06% (active); in the experiment with CAKI-1 renal, -50.8% (active); with CCRF-CEM leukemia it was -14.4% (active); in the experiment with MOLT-4 leukemia, -32% (active).

For `COc1ccc(-c2nc(SCCC(C)C)nc(N/N=C(/C)c3ccc(C)cc3)c2C#N)cc1`, the growth is 92.9% with HCT-15 colon; 112% in the experiment on HT29 colon; 84% in the experiment on SNB-75 CNS; 86.8% with SNB-19 CNS; 103% with U251 CNS; 85.8% with PC-3 prostate. In addition, the growth with SK-MEL-5 melanoma is 94.3%; in the experiment on UACC-62 melanoma, 87.4%; with LOX IMVI melanoma, 91%; with SK-MEL-28 melanoma, 103%; in the experiment on SK-MEL-2 melanoma it was 106%; with EKVX NSCLC it was 90.8%. For the same molecule, the growth in the experiment on SN12C renal was 75%; with UO-31 renal, 66%; in the experiment with ACHN renal, 89.6%; in the experiment with CAKI-1 renal, 83.2%; with A498 renal, 99.4%; in the experiment on CCRF-CEM leukemia, 94.4%. In the experiment on MOLT-4 leukemia, the growth is 88.3%.
